Source: PubChem BioAssay AID686979 (National Center for Advancing Translational Sciences (NCATS), 2013)
Hit rate of the full screen: of about 420,000 compounds, about 50,000 (12%) were called active. Another 26% or so got no clear call; they are omitted. The call rests on the fitted dose curve; in most records, active means well fitted inhibition curve with a large enough effect; inconclusive means small, poorly fitted or top-dose-only effect; inactive means flat fitted curve, though single readings scatter. This excerpt belongs to a sample that is enriched for actives.

experiment: qHTS for Inhibitors of human tyrosyl-DNA phosphodiesterase 1 (TDP1): qHTS in cells in presence of CPT; conditions: chicken DT40 Tdp1-/-;hTDP1 cells + 20 nM CPT, ATP luminescence, 48 h; series mostly up to 46.2 µM; activity change, negative = growth inhibition: at the top concentration; further: nearly all actives have a fitted effect of over 55% in size
Method in brief: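 Cell growth measured by CellTiter-Glo luminescence after a minimum 48 h, 37 C compound exposure with 20 nM CPT in Tdp1-knockout DT40 cells stably expressing hTDP1, seeded 400/well; qHTS titration format.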
On the % scale 0 is the no-effect control and ±100 the full control effect; potency means the concentration at half of the fitted maximal effect.

Structure (SMILES)	activity change, negative = growth inhibition	Potency
COc1ccc(CCNC(=O)c2c(C)nn(-c3ccccc3)c2Cl)cc1	-17.4% (inactive)	
CCCOc1ccc(C2c3c(oc4cc(C)c(C)cc4c3=O)C(=O)N2CCCN2CCOCC2)cc1 (stereo not given)	-5.72% (inactive)	
CCN(CC(=O)Nc1c(F)cccc1F)C(=O)c1ccc(Sc2nncn2C)c([N+](=O)[O-])c1	1.9% (inactive)	
COc1cc2c(=O)c(S(=O)(=O)c3ccc(C(C)C)cc3)cn(Cc3ccccc3C)c2cc1OC		6.51 µM (active)
C/C(Cc1ccccc1)=N\NC(=O)CNC(=O)c1ccccc1Cl	-4.25% (inactive)	
O=C(CCc1nc2sc3c(c2c(=O)[nH]1)CCCC3)NCC(=O)Nc1ccccc1Br	13.3% (inactive)	
O=C(Nc1cccc2ncccc12)c1ccc(-c2ccc(Cl)cc2Cl)o1		20.6 µM (active)
O=C(O)c1ccc(Cn2cnc3c(=S)nc[nH]c32)cc1	14.7% (inactive)	
O=C(CN1C(=O)NC2(CCCC2)C1=O)Nc1cc(C(F)(F)F)ccc1N1CCOCC1	5.6% (inactive)	
COc1ccccc1OCCCCCCN1CCN(C)CC1	-6.86% (inactive)	
COC(=O)C[C@H]1C[C@@H]2c3cc(NC(=O)Nc4ccccc4)ccc3O[C@@H]2[C@@H](CO)O1	-6.14% (inactive)	
Cc1ccc(S(=O)(=O)n2oc(=O)c(C3CCCCC3)c2N)cc1		inactive
O=C(COC(=O)c1ncc(Cl)c(Cl)c1Cl)NCc1ccccc1	-15.5% (inactive)	
O=C(CN1CCCCCC1)Nc1ccc(Br)cc1[N+](=O)[O-]	-2.9% (inactive)	
O=C(Nc1cccc(F)c1)NC1CCCCCCC1		18.4 µM (active)
COc1ccc(S(=O)(=O)Nc2ccccc2C(=O)N2CCCC2)cc1C	2.19% (inactive)	
Cc1c(NC(=S)NC(=O)CCc2ccccc2)c(=O)n(-c2ccccc2)n1C	6.66% (inactive)	
COc1cc(NC(=S)N2CCCC(C)C2)cc(OC)c1OC (stereo not given)	-22.1% (inactive)	
Cn1nccc1CNC(=O)c1ccnn1C	0.35% (inactive)	
CCC1CCCCN1C(=O)CSc1nc2c(c(=O)n(C)c(=O)n2C)n1C (stereo not given)	-19.2% (inactive)	
O=C1NC(c2ccc(-c3ccccc3[N+](=O)[O-])o2)C(C(=O)c2ccc(Cl)cc2)C(O)(C(F)(F)F)N1 (stereo not given)		18.4 µM (active)
FC(F)(F)c1cccc(N/N=C/c2ccccc2)c1	-29.8% (inactive)	
Cc1sc2c(c1C)c(=O)n(-c1ccccc1)c(=O)n2CC(=O)NCC1CCCO1 (stereo not given)	-3.05% (inactive)	
Cc1cccc(NC(=S)N2CCCC(c3nc4ccccc4[nH]3)C2)c1 (stereo not given)	-26% (inactive)	
CC(C)c1ccc(Cc2nnc(NCCCO)[nH]c2=O)cc1	0.449% (inactive)	
O=C(CNC(=O)c1cccs1)N/N=C/c1cccc(Br)c1	-7.89% (inactive)	
O=C(CNC(=O)N1CC(=O)Nc2ccccc21)Nc1ccc(Br)cc1F	6.9% (inactive)	

Structure (SMILES)	activity change, negative = growth inhibition	Potency
O=C(O)CCCCCCCCCC[n+]1ccccc1	3.14% (inactive)	
CCCCCn1nnnc1-c1nc2cc3ccccc3cc2[nH]c1=O		4.11 µM (active)
CCNC(=O)c1cccc(NC(=O)C2CC(=O)N(CCc3ccccc3)C2)c1 (stereo not given)	-1.71% (inactive)	
CNc1ncnc2ccc(-c3cccc(NS(C)(=O)=O)c3)cc12		11.6 µM (active)
O=C(O)/C=C/c1cn(-c2ccccc2)nc1-c1cccs1	-7.54% (inactive)	
COc1ccccc1OCC(O)CN1CCOCC1 (stereo not given)	1.56% (inactive)	
CCCCN(CC)CCCNC(=O)c1ccc(CSc2nc3ccncc3[nH]2)cc1	-5.2% (inactive)	
C=CCNC(=O)c1ccccc1SCc1c(C)noc1C	1.92% (inactive)	
Cc1ccn2c(=O)c(NC(=O)c3cccc4ccccc34)c(C)nc2c1	-23.8% (inactive)	
COc1ccccc1OCCn1c(SCC(N)=O)nc2ccccc21	-2.22% (inactive)	
O=C(c1ccc(CSc2ccccc2)cc1)N1CCCCCC1	-29.9% (inactive)	
COc1ccc(OC)c2[nH]c(=O)c(CCNC(=O)C(C)(C)C)cc12	4.38% (inactive)	
CC(NS(=O)(=O)c1ccccc1)c1n[nH]c(=S)n1-c1ccccc1 (stereo not given)	2.51% (inactive)	
CC(=O)Nc1ccc(NC(=O)C2CCCN2S(=O)(=O)c2cccc(C(F)(F)F)c2)cc1 (stereo not given)	-24.5% (inactive)	
CCC1(CC)NC(=O)N(Cc2nc3ccccc3s2)C1=O	8.86% (inactive)	
Cc1cc(-c2n[nH]c(=S)n2/N=C/C(Br)=C/c2ccccc2)n[nH]1		1.64 µM (active)
CC[C@H](C)C(=O)N[C@H]1CCCN1C(=O)/C=C/c1ccccc1	8.02% (inactive)	
Cc1ccc(S(=O)(=O)N(Cc2cccc([N+](=O)[O-])c2)C(=O)N2CCN(C)CC2)cc1	-7.27% (inactive)	
CC(C)Nc1nc(NCCOc2ccccc2Cl)c2sccc2n1		18.4 µM (active)
Cc1onc(-c2ccccc2)c1C(=O)N1CCOCC1	2.28% (inactive)	
Cc1cc(C)c(NC(=O)C[N+](C)(C)CC(O)COc2cccc3ccccc23)c(C)c1 (stereo not given)		18.4 µM (active)
O=C(Cn1nc([N+](=O)[O-])nc1Br)NC1CCCCC1	-3.93% (inactive)	
O=C(NCCc1ccccn1)c1cc(-c2ccc(Cl)cc2)nc2ccccc12		13 µM (active)
O=C(NCc1csc(-c2cccs2)n1)C1CC1	5.77% (inactive)	
COc1ccc(-c2c(C(C)=O)c(C)nc3sc4c(=O)n(-c5ccc(C)cc5)nnc4c23)cc1	-13.4% (inactive)	
CCN(CC)c1ccc(C(=O)N/N=C/c2ccc(N3CCOCC3)cc2)cc1	1.61% (inactive)	
O=C(N/N=C/c1ccc(Br)o1)c1cncc(Br)c1	-1.47% (inactive)	

Structure (SMILES)	activity change, negative = growth inhibition	Potency
CN(Cc1ccccc1)S(=O)(=O)c1nnc(NC(=O)c2ccccc2F)s1	-20.1% (inactive)	
Cc1cccc(C(=O)NCCCN(C)CCCNC(=O)c2cccc(C)c2)c1	2% (inactive)	
COc1cccc(CN2CCC(C(=O)NC(c3ccc4c(c3)OCO4)c3ccccn3)CC2)c1 (stereo not given)	1.86% (inactive)	
CC(C)=CCN1CCN(Cc2ccc(Oc3ncccn3)cc2)CC1CCO (stereo not given)	-0.653% (inactive)	
O=C(COC(=O)c1ccccc1Br)Nc1nnc(-c2ccccc2)o1	-6.82% (inactive)	
Cc1cnc(C)c(-c2cc(F)c3c(c2)CC(CNC(=O)c2cccc(Cn4cccn4)c2)O3)n1 (stereo not given)	-5.96% (inactive)	
CCOCc1nnc(NC(=O)CCC2CCCCC2)s1	-7.37% (inactive)	
COc1ccccc1NC(=O)c1ccc(N2CC3CC(C2)c2cccc(=O)n2C3)c(NC(=O)c2cccnc2)c1 (stereo not given)	-14.7% (inactive)	
O=C1C2C3C=CC(C3)C2C(=O)N1c1ccc(S(=O)(=O)Nc2nccs2)cc1 (stereo not given)	-8.65% (inactive)	
CCCC(=O)N1CCC1(C)C(=O)Nc1ccc(-n2cncn2)cc1 (stereo not given)	-0.867% (inactive)	
Cc1cc(C)nc(SCc2nnc(SCC(=O)Nc3ncc(C)s3)n2Cc2ccco2)n1	-21.2% (inactive)	
COc1ccccc1C(=O)Nc1ccc(C)c(S(=O)(=O)N2CCCCC2)c1		20.6 µM (active)
Cc1ccccc1C#CC1=CC(=O)CC(C)(C)C1		20.6 µM (active)
CCCOc1ccc(C2NC(=O)NC(c3ccccc3)=C2C(C)=O)cc1OCC (stereo not given)		23.1 µM (active)
Cc1ccc(C)c(N2C(=O)N(Cc3c(F)cccc3Cl)c3ccccc3S2(=O)=O)c1		18.4 µM (active)
Cc1ccc(OCCOCCOc2ccc(Br)cc2/C=N\NC(=O)c2ccncc2)cc1		18.4 µM (active)
O=C(CCN1C(=O)c2ccccc2C1=O)C1=NN[C@@H]2C(=O)N(c3ccc(F)cc3)C(=O)[C@H]12	-3.2% (inactive)	
O=C1Nc2ccccc2NC(c2ccc3c(c2)OCO3)=C1N(Cc1ccc(F)cc1)C(=O)c1ccco1		16.4 µM (active)
CCN1CCN(Cc2c(O)ccc3c(=O)c(-c4ccc(OC)c(OC)c4)c(C(F)(F)F)oc23)CC1	-18.3% (inactive)	
O=C(CS(=O)(=O)c1cn(Cc2cccc(F)c2)c2ccccc12)N1CCCCC1	-23.9% (inactive)	
O=c1c2ccccc2nnn1CSc1nnnn1-c1ccccc1	-19.1% (inactive)	
O=C(NN1C(=O)C2CCCCC2C1=O)c1ccco1 (stereo not given)	4.06% (inactive)	
COC(=O)c1c(C)cc(O)c(C)c1O	-9.14% (inactive)	
COc1ccc(Cl)cc1NC(=O)CCn1c(=O)c2cccn2c2ccccc21		20.6 µM (active)
O=C(COc1ccccc1[N+](=O)[O-])N/N=C/c1ccc[nH]1	0.416% (inactive)	
COc1ccc(C(=O)n2nc(-c3ccc(C)cc3)nc2N)cc1OC		13 µM (active)
COc1cccc(-c2coc3cc4oc(=O)c(CC(=O)O)c(C)c4cc23)c1	0.503% (inactive)	

Structure (SMILES)	activity change, negative = growth inhibition	Potency
CCOC(=O)C1CCC(CN(Cc2ccc(OC)cc2)S(=O)(=O)c2ccc(F)c(C(=O)Nc3cc(C)ccc3C)c2)CC1 (stereo not given)	-12.5% (inactive)	
CS(=O)(=O)Nc1cccc(C2=NN(S(=O)(=O)c3ccccc3)C(c3cccs3)C2)c1 (stereo not given)	-5.61% (inactive)	
C/C(=N\NC(=O)C1(C)CC1(Br)Br)c1ccc(C)cc1C (stereo not given)	-18.8% (inactive)	
CC1(C(=O)Nc2cccc3cccnc23)CCN1C(=O)CCC1CCCC1 (stereo not given)		16.4 µM (active)
Cc1c(NC(=O)c2coc(=O)c(Br)c2)c(=O)n(-c2ccccc2)n1C		2.59 µM (active)
O=C(Nc1ccc(NC(=O)c2cccs2)cc1)c1ccc2ccccc2c1	-3.7% (inactive)	
CCN(CC)S(=O)(=O)c1ccc(N2CC(C(=O)NCc3cccnc3)CC2=O)cc1 (stereo not given)	-1.05% (inactive)	
COc1ccc(OCCCC(=O)Oc2ccc(OC)cc2)cc1	-9.99% (inactive)	
O=C(C1CCN(CC2CCCCC2)CC1)N1CCCC1	-1.64% (inactive)	
COc1cccc(/C=N/Nc2cc(C)nc(-c3ccccc3O)n2)c1O		18.4 µM (active)
COC(=O)CCCC1=CC2=C(c3ccccc3)C(=O)C(C)(OC(=O)C3CCCC3)C(=O)C2=CN1c1ccc(OC)cc1 (stereo not given)		20.6 µM (active)
CCCNC(=S)NC1CC2CCCC(C1)N2CC(C)C (stereo not given)	-8.26% (inactive)	
Cc1ccc2sc(NNC(=O)c3ccc4c(c3)OCCO4)nc2c1C	-14.2% (inactive)	
CCCn1c2ccccc2c2cnn(CC(=O)NCC3CCN(Cc4ccc(C)cc4)CC3)c(=O)c21		20.6 µM (active)
COC(=O)C[C@@H]1C=C[C@@H](NC(=O)c2ccc3c(c2)OCO3)[C@@H](CO)O1	-1.27% (inactive)	
CCOC(=O)CSc1nc(C)cc2c1C(=O)OC2	1.09% (inactive)	
Clc1ccc2nc(CSc3ccccc3)cn2c1	-4.31% (inactive)	
COc1ccc(C#Cc2c(-c3ccc(OC)cc3)oc3ccc(-c4ccc5c(c4)OCO5)cc23)cc1	-1.98% (inactive)	
O=C(Nc1cccc([N+](=O)[O-])c1)Nc1ccc(Cl)cn1	4.19% (inactive)	
O=C(CSCc1ccccc1)N1CCc2ccccc21	-9.01% (inactive)	
COCCCNCC(=O)Nc1sc(C)c(C)c1C(=O)OC	-13.3% (inactive)	
COc1ccc(OC)c(NC(=O)c2ccc3c(c2)CCN3S(C)(=O)=O)c1	-16.5% (inactive)	
CSc1ncccc1C(=O)Nc1cccc(S(=O)(=O)N2CCOCC2)c1	1.28% (inactive)	
COc1cc(OC)cc(C(=O)N[C@H](C(=O)OCC(=O)NC(C)c2ccccc2)C(C)C)c1 (stereo not given in full)	-11.1% (inactive)	
